# According to PubChem BioAssay (EPA / NIEHS):
# Active and inactive are the calls of the source. Rule for the calls: active = hit-call score of the fitted dose curve at least 0.9, where 1 is the maximum; inactive = score below 0.9.
# Test: ATG_PPRE_CIS: Attagene CIS-FACTORIAL HepG2 Assay for human Peroxisome Proliferator-activated Response Element (PPRE) (AID 2282958)
# Details: HepG2 PPRE cis-element reporter, Attagene transcription factor profiling; actives raise or lower the signal
# Experimental: ATG_CIS is a cell-based, multiplexed-readout assay that uses HepG2, a human liver cell line, with measurements taken at 24 hours after chemical dosing in a 24-well plate.ATG_PPRE_CIS is one of 52 assay component(s) measured or calculated from the ATG_CIS assay. It is designed to make measurements of mRNA induction, a form of inducible reporter, as detected with fluorescence intensity signals by Reverse transcription polymerase chain reaction (RT-PCR) and Capillary electrophoresis technology.Data from the assay component ATG_PPRE_CIS was analyzed into 1 assay endpoint. This assay endpoint, ATG_PPRE_CIS, was analyzed with bidirectional fitting relative to DMSO as the negative control and baseline of activity. Using a type of inducible reporter, measures of mRNA for gain or loss-of-signal activity can be used to understand the reporter gene at the transcription factor-level as they relate to the gene PPARA and PPARD and PPARG. Furthermore, this assay endpoint can be referred to as a primary readout, because this assay has produced multiple assay endpoints where this one serves a reporter gene function. To generalize the intended target to other relatable targets, this assay endpoint is annotated to the nuclear receptor intended target family, where the subfamily is non-steroidal.
# Human liver HepG2 cells are transiently transfected with multiple reporter transcription units (MRTUs) in 6-well plates using FuGene 6 reagent (Roche; 3 ml FuGene/1 mg DNA). The MRTU constructs are regulated by a cis-regulating element (promoter). […] A major difference between the CIS and TRANS system is that in CIS activities of endogenous TFs are measured, whereas the TRANS assay evaluates changes in activities of exogenous, chimeric NR-Gal4 proteins. […] At the end of 24 hour incubation, total RNA was isolated using TriZol reagent (Invitrogen). The isolated RNA is then reverse-transcribed using oligo(dT) primer and Mo-MLV reverse transcriptase (Invitrogen) with DNAse I (Ambion) treatment for 30 min. The one-tenth of the produced cDNA was amplified by PCR using Taq DNA polymerase (Invitrogen) and two reporter sequence-specific primers. The PCR products were fluorescently labeled by primer extension with 6-arboxyfluorescein (6-FAM) 5'-labeled reporter sequence-specific primer (2 min at 95 C, 20 s at 68 C and 10 min at 72 C) and these products were digested with 5U of HpaI (New England Biolabs) for 2h at 37 C. The fragments were purified using Qiaquick PCR columns (Qiagen), analyzed on an ABI 3130xL genetic analyzer (Applied Biosystems) with peak positions identified by using a set of X-rhodamine (ROX)-labeled MapMarker1000 molecular weight standards (BioVentures). The raw capillary electrophoresis data was processed using Attagraph software (Attagene).
SMILES,outcome,AC50
O=C(O)c1cn(-c2ccc(F)cc2)c2cc(N3CCNCC3)c(F)cc2c1=O,inactive,
CC(=O)[C@H]1CC[C@H]2[C@@H]3CC=C4C[C@@H](O)CC[C@]4(C)[C@H]3CC[C@]12C,inactive,
C=CC(C)(O)CCC=C(C)CCC=C(C)C (stereo not given),inactive,
COc1ccnc(CS(=O)c2nc3cc(OC(F)F)ccc3[nH]2)c1OC (stereo not given),inactive,
O=Cc1ccc(Cl)c([N+](=O)[O-])c1,inactive,
Cc1ccccc1C=O,inactive,
O=[N+]([O-])c1ccc(Nc2ccc(Nc3ccccc3)c(S(=O)(=O)O)c2)c([N+](=O)[O-])c1,,49.2 µM (active)
CC(C)C(C)(C)C(C)(C)C(C)(C)S,inactive,
C=C[Si](OCC)(OCC)OCC,inactive,
CC(CCO)CCc1ccccc1 (stereo not given),inactive,
CC(C)CCCCCCCOC(=O)c1ccc(C(=O)OCCCCCCCC(C)C)c(C(=O)OCCCCCCCC(C)C)c1,inactive,
CC1=CCC2C(C1)C2(C)C (stereo not given),inactive,
COc1cc(C=O)ccc1OC(=O)C(C)C,inactive,
CCCCC/C=C/C=C/C=O,inactive,
C=C(C)C(=O)OCc1ccccc1,inactive,
O=C(O)C[C@H](O)C[C@H](O)/C=C/c1c(C2CC2)nc2ccccc2c1-c1ccc(F)cc1,inactive,
CC(=O)c1c(C)cc(C(C)(C)C)cc1C,inactive,
Nc1cc([N+](=O)[O-])ccc1Cl,inactive,
CCCCCNCCCCC,inactive,
ClCCCl,inactive,

SMILES,outcome,AC50
Clc1cccc(Cl)n1,inactive,
CN(C)CCCN,inactive,
C=CC(=O)OCCn1c(=O)n(CCOC(=O)C=C)c(=O)n(CCOC(=O)C=C)c1=O,inactive,
CCC(=O)/C=C/C1C(C)=CCCC1(C)C (stereo not given),,35 µM (active)
CC(CCO)CCCC(C)(C)O (stereo not given),inactive,
CCO[Si](CCCS)(OCC)OCC,inactive,
CC(=O)OCCC(C)CC(C)(C)C (stereo not given),inactive,
CCc1ccc(C=O)cc1,inactive,
CC1CC(OC(=O)c2ccccc2O)CC(C)(C)C1 (stereo not given),inactive,
CSc1nnc(C(C)(C)C)c(=O)[nH]1,inactive,
O=C(OCc1ccccc1)C(=O)OCc1ccccc1,inactive,
OCCN1CCNCC1,inactive,
Clc1ccc(Cl)c(Cl)c1Cl,inactive,
CC(O)C(C)O (stereo not given),inactive,
CC(C)(N)CO,inactive,
Nc1cc(Cl)c(O)c(Cl)c1,,45.3 µM (active)
C=CC[N+](C)(C)CC=C,inactive,
C=CC(=O)OCC(O)COc1ccccc1 (stereo not given),inactive,
CC(C)Oc1ccccc1O,inactive,
CNCCO,inactive,
